Screening results: PubChem BioAssay, several laboratories
Sampled rows, rich in hits. Any-hit rate of the full collection: about 7.2%.
A1 inh: inhibitors of the anti-apoptotic protein A1, read as caspase activation. hit rate 0.066% among 330,000. MEF A1-2A-BIM cells, Caspase-Glo 3/7 luminescence, 3 h; percent of clofoctol response, vehicle zero. AID 2462. caspase activation, % (concentration not given with the values);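 active means over half of replicate activation scores above 10%, or exactly half above 10 with the replicate mean above 10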
ALR H2O2 inh: inhibitors of human sulfhydryl oxidase ALR | P55789 | purified ALR, DTT oxidation, H2O2 HRP-luminol luminescence | inhibition, % (test concentration not listed) | hit rate 3.8% among 290,000;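 active means mean replicate inhibition above about 79%, with every replicate also reaching it, limit read from the data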
VLA-4 inh: inhibition in a human VLA-4 binding assay | inhibition, % (about 7 µM as worked out from the volumes in the protocol) | hit rate 0.2% among 330,000 | VLA-4 expressing cells, ligand binding flow cytometry | P13612; in the data active means inhibition above about 50%
Target sequence (P13612 whole entry, looked up): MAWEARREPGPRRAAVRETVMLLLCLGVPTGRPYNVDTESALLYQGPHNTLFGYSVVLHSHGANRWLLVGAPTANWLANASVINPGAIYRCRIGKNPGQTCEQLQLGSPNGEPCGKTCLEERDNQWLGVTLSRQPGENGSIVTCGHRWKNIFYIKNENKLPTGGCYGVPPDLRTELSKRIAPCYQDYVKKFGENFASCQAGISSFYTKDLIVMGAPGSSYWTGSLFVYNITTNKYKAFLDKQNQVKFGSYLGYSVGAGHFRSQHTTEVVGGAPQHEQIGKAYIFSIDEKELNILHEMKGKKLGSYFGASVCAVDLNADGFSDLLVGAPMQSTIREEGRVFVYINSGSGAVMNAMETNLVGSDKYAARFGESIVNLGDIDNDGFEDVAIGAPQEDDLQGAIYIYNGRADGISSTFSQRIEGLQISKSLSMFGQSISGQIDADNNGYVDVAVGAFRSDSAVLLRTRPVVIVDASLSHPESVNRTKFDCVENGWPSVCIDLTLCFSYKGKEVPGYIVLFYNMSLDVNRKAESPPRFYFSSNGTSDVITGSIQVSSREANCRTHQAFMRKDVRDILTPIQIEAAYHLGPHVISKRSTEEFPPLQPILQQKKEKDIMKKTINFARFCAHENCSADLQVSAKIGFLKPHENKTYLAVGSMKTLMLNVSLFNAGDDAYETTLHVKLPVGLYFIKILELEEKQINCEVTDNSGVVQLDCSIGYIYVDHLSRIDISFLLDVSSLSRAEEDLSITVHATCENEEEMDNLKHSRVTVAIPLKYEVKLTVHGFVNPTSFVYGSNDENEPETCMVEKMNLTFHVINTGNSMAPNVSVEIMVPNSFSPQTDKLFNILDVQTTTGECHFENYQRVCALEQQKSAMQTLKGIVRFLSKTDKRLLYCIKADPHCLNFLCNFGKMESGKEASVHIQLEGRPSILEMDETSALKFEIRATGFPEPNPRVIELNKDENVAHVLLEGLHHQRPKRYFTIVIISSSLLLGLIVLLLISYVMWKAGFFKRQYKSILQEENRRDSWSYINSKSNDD
AHR activator: activators of human aryl hydrocarbon receptor. P35869. AHR-responsive luciferase reporter cells, luminescence. activation, % at 5 µM. hit rate 2.5% among 320,000. AID 2796; in the data active means activation above about 47%;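 further: 0% = vehicle wells and 100% = reference agonist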
SUMO Mot1 rescue: blocks SUMOylation pathway, rescuing yeast Mot1-301 growth; S. cerevisiae Mot1-301 growth rescue, ATP luminescence, 38.5C; percent above DMSO median, 100 means doubled; growth rescue, % at 18.8 µM; hit rate 1% among 320,000; AID 2716;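 active means every valid replicate shows activation above 250% relative to neutral control wells; inactive means the rest, any valid replicate at or below 250%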;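 further: OY570 slx delta 5 strain wells were the positive control but not used for scaling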
Efflux pump mplx: antifungal efflux pump inhibition, Nile Red retention | S. cerevisiae Candida pump triplex | inhibition, % at 10 µM | hit rate 0.44% among 330,000;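 active means plate passing quality check with inhibition over a set limit, or well fluorescence over plate mean plus 4 SD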;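 further: Nile Red retained in pooled yeast measured as flow cytometry median fluorescence; 0% = buffer negative control and 100% = Enniatin B positive control; higher means more Nile Red kept so more efflux inhibition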
Cmpd fluor yeast: compound fluorescence in yeast efflux pump counter-screen; shares compounds with Efflux pump mplx; S. cerevisiae AD/pABC3, flow cytometry; hit rate 4% among 1,700; fluorescence ratio to DMSO, % at 10 µM;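 active means fluorescence ratio to DMSO above its plate's cutoff, the plate mean ratio plus 5 SD, cut at about 210% in these data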;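 further: unstained yeast with no Nile Red so the signal is compound autofluorescence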
Mdr1 pump inh: blocks the Candida albicans Mdr1 efflux pump in yeast. inhibition, % at 10 µM. shares compounds with Efflux pump mplx. hit rate 1% among 1,700. S. cerevisiae AD/CaMDR1, Nile Red efflux, flow cytometry; in the data active means inhibition above about 26%;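 further: 0% = DMSO vehicle and 100% = reference inhibitor; higher means more Nile Red retained so more efflux inhibition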
CaCdr2 efflux inh: blocks the Candida albicans Cdr2 efflux pump in yeast; Nile Red retention ratio vs DMSO, % at 10 µM; shares compounds with Efflux pump mplx; S. cerevisiae AD/CaCDR2, Nile Red retention, flow cytometry; hit rate 4% among 1,700; in the data active means Nile Red retention ratio vs DMSO above about 190%;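 further: higher ratio means more blocking of Cdr2 efflux of the dye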
CaCdr1 efflux inh: inhibitors of Candida albicans Cdr1 efflux pump; shares compounds with Efflux pump mplx; S. cerevisiae AD/CaCDR1, Nile Red efflux, flow cytometry; inhibition, % at 10 µM; hit rate 1% among 1,700;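 active means inhibition above the screen-wide mean plus twice its standard deviation, cut at about 32% in these data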
The depositor's hits bear a star; i = inactive; u = inconclusive; x = not tested or not shown; + = active, no number.

SMILES	A1 inh	ALR H2O2 inh	VLA-4 inh	AHR activator	SUMO Mot1 rescue	Efflux pump mplx	Cmpd fluor yeast	Mdr1 pump inh	CaCdr2 efflux inh	CaCdr1 efflux inh
O=C(NC(Cc1ccccc1)C(=O)O)c1ccc(S(=O)(=O)N2CCCCC2)cc1 (centres undefined)	1	9	14	-1	-11	6.7*	114	0	103	0
O=C1c2cccc3c([N+](=O)[O-])ccc(c23)C(=O)N1O	2	90*	-160	7	-33	4.1*	138	1	262*	1
Cc1ccc(S(=O)(=O)N2CCOCC2)cc1NC(=O)COC(=O)CNC(=O)c1ccc(Cl)cc1Cl	2	-4	17	x	-1	1	x	x	x	x
CN(C1CCCCC1)S(=O)(=O)c1cccc2nsnc12	-1	3	2	-1	-5	0	x	x	x	x
COc1ccc(NC(=O)c2c(N)no[n+]2[O-])cc1	-1	-13	3	18	32	0	x	x	x	x
COc1ccc(NC(=O)CSc2nnc(Cc3cccn3C)n2-c2ccc(C)cc2)cc1OC	0	44	14	0	6	6.7*	99	0	112	0
CCOC(=O)/C=C1/SCC(=O)N1CC(=O)Nc1cccc(F)c1	0	0	-18	-1	-12	0	x	x	x	x
COc1ccc(Oc2ccc(C(F)(F)F)cc2N)cc1	-2	-15	12	3	12	0	x	x	x	x
COc1ccc(OC)c(S(=O)(=O)Nc2ccc(O)c(Sc3ncn[nH]3)c2)c1	0	99*	2	2	-13	0	96	0	93	0
COc1ccc(NC(=O)CSc2nc3ccc(Nc4nc(N5CCOCC5)nc(N5CCOCC5)n4)cc3s2)cc1	4	5	9	4	3	0	x	x	x	x
Cc1cc(C)cc(Nc2c(F)c(F)c(F)c(F)c2C(=O)O)c1	0	42	-11	-1	10	0	x	x	x	x
COc1ccc(C2NN=C(c3c[nH]c4ccccc34)C2O)cc1 (centres undefined)	-1	x	-55	28	3	-1	x	x	x	x
COc1ccc(CCn2c(=N)c(C(=O)NCc3ccco3)cc3c(=O)n4ccccc4nc32)cc1	-1	x	-4	-4	6	1.3*	104	0	100	0
O=C(O)CCN1C(=O)/C(=C\c2ccc(-c3nc4ccccc4s3)o2)SC1=S	1	98*	2	11	26	0.9*	114	8	+	56*
COc1ccc(-c2nc(SCC(=O)NCc3ccco3)c(-c3ccccc3)[nH]2)cc1OC	0	u	1	29	-8	0	x	x	x	x
C/C(=N\Nc1ncnc2sc(C)c(C)c12)c1ccccn1	-1	x	i	30	-15	30*	80	0	135	5
CC(=O)Cc1cc(=O)c2c(C)cc(O)c(C3OC(CO)C(O)C(O)C3O)c2o1 (centres undefined)	u	-33	21	0	-4	0	x	x	x	x
CC(C)(C)NC(=O)c1nc2nc(-c3ccccc3)cc(C(F)(F)F)n2n1	0	-5	16	11	-8	8.2*	103	0	98	0
COc1ccc(CNC(=O)C(C)OC(=O)C23CC4CC(CC(O)(C4)C2)C3)cc1 (centres undefined)	0	-2	10	3	3	0	x	x	x	x
CCOC(=O)c1cnc(SC)nc1Oc1cccc(NC(=O)c2ccc(Cl)cc2)c1	0	8	18	1	155	1.5*	105	0	116	1
Cc1[nH]c2ccc(C(=O)NCCN3CCOCC3)cc2c1C	0	7	8	9	-4	1.4*	112	0	125	0
